Assay [1] can be described thus: qHTS of pediatric cancer cell lines to identify multiple opportunities for drug repurposing: Primary screen for BT-37 cells (AID 1347094). The method in brief:
(§1)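 Luminescence from CellTiter-Glo served as readout of metabolically active cells after 48 h compound exposure. Titrations: MIPE 11-point, from 0.78 nM; NPC 8-point, from 0.59 nM (final). Concentration-response curves came straight from the primary screen.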
Background: In qHTS, concentration-response curves come from the screen itself.

Assay [2] can be described thus: qHTS of pediatric cancer cell lines to identify multiple opportunities for drug repurposing: Primary screen for NB-EBc1 cells (AID 1347095). The method in brief:
as §1

Assay [3] can be described thus: qHTS of pediatric cancer cell lines to identify multiple opportunities for drug repurposing: Primary screen for U-2 OS cells (AID 1347096). Also: nearly all actives have a fitted effect of over 50% in size. The procedure, abridged: (§2)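 Viability after 48 h compound treatment at 37C, 500-1,000 cells/well, read as ATP luminescence with CellTiter-Glo. Primary screens used 11-point (MIPE, 0.78 nM-46 µM) or 8-point (NPC, 0.59 nM-46 µM) final concentrations; follow-up screens used 11-point dilutions.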

The nature of assay [4]: qHTS of pediatric cancer cell lines to identify multiple opportunities for drug repurposing: Primary screen for Saos-2 cells (AID 1347097). Also: nearly all actives have a fitted effect of over 40% in size. The method in brief: as §1
Assay [5] can be described thus: qHTS of pediatric cancer cell lines to identify multiple opportunities for drug repurposing: Primary screen for SK-N-SH cells (AID 1347098). Also: nearly all actives have a fitted effect of over 65% in size. The procedure, abridged: (§3)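 Cells (500-1,000/well) rested 5 h, then received compounds for 48 h; metabolically active cells were measured by CellTiter-Glo luminescence. Final concentrations spanned up to 46 µM (MIPE, 11-point) or 0.59 nM-46 µM (NPC, 8-point) in primary screens, 11-point in follow-ups.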

The nature of assay [6]: qHTS of pediatric cancer cell lines to identify multiple opportunities for drug repurposing: Primary screen for NB1643 cells (AID 1347099). Also: nearly all actives have a fitted effect of over 50% in size. The procedure, abridged:
as §1

Assay [7] in a line: qHTS of pediatric cancer cell lines to identify multiple opportunities for drug repurposing: Primary screen for LAN-5 cells (AID 1347100). The procedure, abridged: as §2
The nature of assay [8]: qHTS of pediatric cancer cell lines to identify multiple opportunities for drug repurposing: Primary screen for BT-12 cells (AID 1347101). Also: nearly all actives have a fitted effect of over 25% in size. The method in brief:
as §3

Assay [9] can be described thus: qHTS of pediatric cancer cell lines to identify multiple opportunities for drug repurposing: Primary screen for Rh18 cells (AID 1347102). Also: nearly all actives have a fitted effect of over 65% in size. The procedure, abridged: as §2
Assay [10] can be described thus: qHTS of pediatric cancer cell lines to identify multiple opportunities for drug repurposing: Primary screen for OHS-50 cells (AID 1347103). Also: nearly all actives have a fitted effect of over 40% in size. The procedure, abridged:
as §3

Assay [11] is described as follows: qHTS of pediatric cancer cell lines to identify multiple opportunities for drug repurposing: Primary screen for RD cells (AID 1347104). Also: nearly all actives have a fitted effect of over 55% in size. The method in brief: as §1
Assay [12] in a line: qHTS of pediatric cancer cell lines to identify multiple opportunities for drug repurposing: Primary screen for MG 63 (6-TG R) cells (AID 1347105). Also: nearly all actives have a fitted effect of over 50% in size. The procedure, abridged: as §1
Assay [13] is described as follows: qHTS of pediatric cancer cell lines to identify multiple opportunities for drug repurposing: Primary screen for control Hh wild type fibroblast cells (AID 1347106). Also: nearly all actives have a fitted effect of over 55% in size. The method in brief: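 Cells (500-1,000/well) in growth media were settled 5 h at 37 degrees C, then given compounds for 48 h. Viability was read as CellTiter-Glo luminescence. Primary runs used MIPE at 11 points (0.78 nM-46 µM) and NPC at 8 points (0.59 nM-46 µM); follow-ups used 11 points.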

A short description of assay [14]: qHTS of pediatric cancer cell lines to identify multiple opportunities for drug repurposing: Primary screen for Rh30 cells (AID 1347107). Also: nearly all actives have a fitted effect of over 75% in size. The procedure, abridged: as §2
Assay [15] is described as follows: qHTS of pediatric cancer cell lines to identify multiple opportunities for drug repurposing: Primary screen for Rh41 cells (AID 1347108). Also: nearly all actives have a fitted effect of over 70% in size. The method in brief:
as §1

Assay [16] in a line: qHTS of pediatric cancer cell lines to identify multiple opportunities for drug repurposing: Confirmatory screen for A673 cells (AID 1347110). Also: nearly all actives have a fitted effect of over 65% in size. The procedure, abridged: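 A673 cells at 500-1,000 cells/well were dosed 5 h after plating, in dilution series up to 46 uM final; primary runs used 8 or 11 points and confirmatory runs used 11 points. Viability was read by CellTiter-Glo luminescence after 48 h, against DMSO and 2.3 uM bortezomib controls.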

The nature of assay [17]: qHTS of pediatric cancer cell lines to identify multiple opportunities for drug repurposing: Confirmatory screen for BT-12 cells (AID 1347112). Also: nearly all actives have a fitted effect of over 55% in size. The method in brief: as §2
The nature of assay [18]: qHTS of pediatric cancer cell lines to identify multiple opportunities for drug repurposing: Confirmatory screen for NB1643 cells (AID 1347109). Also: nearly all actives have a fitted effect of over 45% in size. The method in brief: as §2
The nature of assay [19]: qHTS of pediatric cancer cell lines to identify multiple opportunities for drug repurposing: Confirmatory screen for LAN-5 cells (AID 1347113). Also: nearly all actives have a fitted effect of over 65% in size. The procedure, abridged: as §2
The nature of assay [20]: qHTS of pediatric cancer cell lines to identify multiple opportunities for drug repurposing: Confirmatory screen for SK-N-MC cells (AID 1347111).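 Also: cells exposed to compound for 48 h before the readout; nearly all actives have a fitted effect of over 70% in size.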 The procedure, abridged: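 SK-N-MC cells at 500-1,000 cells/well in growth media were pre-incubated 5 h, then exposed to compounds at 11-point dilutions for 48 h at 37 degrees C, 5% CO2. Viability was read as CellTiter-Glo luminescence.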

Records with an inconclusive call do not appear. Calls of active or inactive are those of the source. Calls follow the shape of the dose curve; as a rule, active = well fitted curve in the direction sought with a large enough effect; inconclusive = small, poorly fitted or top-dose-only effect, or another doubt; inactive = no such curve, though single readings can be large; an effect the other way counts as inactive or inconclusive.
Potency is read from the fitted curve at half-maximal effect.

Regarding `O=C(C=Cc1ccc(CN(CCO)CCc2c[nH]c3ccccc23)cc1)NO`, the Potency in assay [1] was 0.385 µM (active); in assay [2], 0.148 µM (active); in assay [3], 0.469 µM (active); in assay [4], 0.372 µM (active); in assay [5] it was 0.541 µM (active); in assay [6], 0.166 µM (active). Also, the Potency in assay [7] is 0.0935 µM (active); in assay [8], 0.611 µM (active); in [9], 0.105 µM (active); in [10], 0.243 µM (active); in assay [11] it was 0.372 µM (active); in [12], 0.59 µM (active). Moreover, the Potency was 2.35 µM (active) in assay [13]; 1.18 µM (active) in assay [14]; 0.372 µM (active) in [15]; 0.369 µM (active) in [16]; 1.17 µM (active) in assay [17].

With `CC(C)(C)[N+]([O-])=Cc1ccc(S(=O)(=O)O)cc1S(=O)(=O)O`, the Potency entry in [1], in assay [2], in assay [3], in assay [4], in assay [5] and in assay [6] was “inactive” each time. The Potency entry in assay [7], in [8], in assay [9], in assay [10], in assay [12] and in [13] was “inactive” each time. The Potency entry in assay [14] and in [15] was “inactive” each time.

Regarding `C=C1C(=CC=C2CCC[C@]3(C)[C@@H]([C@H](C)CCCC(C)(C)O)CC[C@@H]23)C[C@@H](O)C[C@@H]1O`, the Potency is 6.85 µM (active) in assay [1]; 2.96 µM (active) in assay [2]; 18.7 µM (active) in assay [3]; 14.8 µM (active) in assay [4]; 3.83 µM (active) in [5]; 2.35 µM (active) in assay [6]. The Potency is 1.66 µM (active) in [7]; 6.85 µM (active) in assay [8]; 5.26 µM (active) in assay [9]; 7.69 µM (active) in assay [10]; 9.35 µM (active) in assay [11]; 11.8 µM (active) in assay [12]. Also, the Potency in assay [15] is 5.9 µM (active). Also, the Potency result in [13], in [18], in assay [16] and in assay [19] was “inactive” each time.

Consider `COc1ccc(Nc2cc(-c3cnc(N)nc3)nc(N3CCOCC3)n2)cn1`, for which the Potency in assay [1] is 13.7 µM (active); in assay [2] it was 2.96 µM (active); in assay [3], 14.8 µM (active); in assay [4] it was 1.18 µM (active); in assay [5], 7.64 µM (active); in assay [6] it was 2.96 µM (active). Besides, the Potency in assay [7] is 4.18 µM (active); in [8], 21.7 µM (active); in assay [9], 6.62 µM (active); in assay [10], 0.385 µM (active); in assay [11], 4.18 µM (active); in assay [12], 3.72 µM (active). Further, the Potency was 5.9 µM (active) in [14]; 2.96 µM (active) in [15]; 8.27 µM (active) in assay [18]; 9.27 µM (active) in assay [16]; 6.57 µM (active) in [20]; 2.33 µM (active) in [19].

As to `O=C1NC(O)CCN1[C@@H]1O[C@H](CO)[C@H](O)[C@H]1O` (stereo partly drawn), the Potency entry in [1], in assay [2], in [3], in assay [4], in assay [5] and in assay [6] was “inactive” each time. For the same compound, the Potency entry in assay [7], in [8], in assay [9], in [10], in assay [11] and in [12] was “inactive” in each case. In addition, the Potency result in [13], in [14] and in assay [15] was “inactive” in each case.

In the case of `COc1cc([C@@H]2c3cc4c(cc3[C@@H](O[C@@H]3O[C@@H]5CO[C@@H](c6cccs6)O[C@@H]5[C@H](O)[C@@H]3O)[C@H]3COC(=O)[C@H]23)OCO4)cc(OC)c1O`, the Potency in assay [1] was 0.217 µM (active); in assay [2], 0.0372 µM (active); in assay [3], 3.72 µM (active); in assay [4], 0.59 µM (active); in assay [5], 5.41 µM (active); in assay [6], 0.132 µM (active). Besides, the Potency is 0.0372 µM (active) in assay [7]; 6.11 µM (active) in assay [8]; 0.485 µM (active) in assay [10]; 2.96 µM (active) in assay [11]; 0.657 µM (active) in assay [16]; 0.104 µM (active) in assay [20]. In addition, the Potency in assay [17] is 3.69 µM (active).

Take `CC(=O)OCC(=O)[C@@]12N=C(C)O[C@H]1C[C@H]1[C@@H]3CCC4=CC(=O)C=C[C@]4(C)[C@@H]3[C@@H](O)C[C@@]12C`: the Potency result in assay [1], in [2], in assay [3], in [4], in assay [5] and in assay [6] was “inactive” throughout. Besides, the Potency result in [8], in assay [9], in [10], in assay [11], in assay [12] and in assay [13] was “inactive” each time. The Potency entry in assay [14] and in assay [15] was “inactive” in each case.

In the case of `C[C@@]12C[C@@]3(O)O[C@@H](O1)[C@]1(COC(=O)c4ccccc4)[C@@H]3C[C@@]12O[C@@H]1O[C@H](CO)[C@@H](O)[C@H](O)[C@@H]1O`, the Potency result in assay [1], in assay [2], in assay [3], in assay [4], in assay [5] and in assay [6] was “inactive” throughout. In addition, the Potency entry in assay [7], in [8], in [11], in assay [12], in assay [13] and in assay [14] was “inactive” in each case. Further, in assay [15], the Potency entry is “inactive”.

With `Cc1cc(-c2nnc3n2CCCCC3)c(C)n1-c1ccccc1`, the Potency entry in assay [1], in [2], in assay [3], in [4], in assay [5] and in assay [6] was “inactive” each time. In addition, the Potency result in assay [8], in assay [9], in [11], in [12], in assay [13] and in assay [15] was “inactive” throughout.

With `O=C(C[C@@H]1CC=CCCC(=O)O[C@H](c2ccccc2)CNC1=O)NCc1ccc(Cl)cc1`, the Potency result in assay [1], in assay [2], in assay [3], in [4], in [5] and in assay [6] was “inactive” in each case. The Potency entry in assay [8], in [9], in assay [10], in [12], in [13] and in assay [14] was “inactive” in each case. In addition, the Potency entry in [15] was “inactive”.

For `COC1=C2C[C@@H](C)C[C@H](OC)[C@@H](O)[C@@H](C)C=C(C)[C@H](OC(N)=O)[C@@H](OC)C=CC=C(C)C(=O)NC(=CC1=O)C2=O`, the Potency in assay [1] is 4.32 µM (active); in [2] it was 0.743 µM (active); in assay [5], 2.41 µM (active); in [6], 4.18 µM (active); in assay [7], 8.33 µM (active); in assay [8], 6.11 µM (active). Besides, the Potency was 5.9 µM (active) in [9]; 5.26 µM (active) in assay [11]; 14.8 µM (active) in assay [12]; 7.43 µM (active) in [15]; 1.31 µM (active) in assay [18]; 2.61 µM (active) in [16]. Further, the Potency is 1.04 µM (active) in assay [20] and 1.47 µM (active) in [19]. In addition, the Potency entry in [3] and in assay [4] was “inactive” in each case.

As to `CS[C@H]1SC[C@@H]2C(=O)N(C)[C@H](C(C)C)C(=O)OC[C@H](NC(=O)c3cnc4ccccc4n3)C(=O)N[C@H](C)C(=O)N(C)[C@@H]1C(=O)N(C)[C@H](C(C)C)C(=O)OC[C@H](NC(=O)c1cnc3ccccc3n1)C(=O)N[C@H](C)C(=O)N2C`, the Potency in assay [1] is 0.0017 µM (active); in assay [3], 0.0093 µM (active); in assay [4] it was 0.0418 µM (active); in assay [5], 0.0048 µM (active); in assay [8], 0.0054 µM (active); in [10] it was 0.0122 µM (active). Further, the Potency is 0.003 µM (active) in [11]; 0.0187 µM (active) in [12]; 0.0059 µM (active) in assay [16]; 13.1 µM (active) in assay [20]; 0.0093 µM (active) in assay [17]. The Potency entry in assay [2], in [6], in [7], in assay [18] and in [19] was “inactive” each time.

Values taken from PubChem BioAssay (NCATS).
